Assay results published in PubChem BioAssay (NCATS).
Results filed as inconclusive are left out. Activity calls are given as the source filed them. Unless noted, calls follow the shape of the full dose curve.

How the values were obtained:
[1] = target: Lysosomal acid glucosylceramidase (Homo sapiens) (UniProt P04062); assay: Glucocerebrosidase-p2 (AID 348; in the data active = potency below about 10 µM; also: potency is read from the fitted curve at half-maximal effect); settings: purified GBA, blue fluorogenic substrate, 40 min
In short: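 Normal human glucocerebrosidase (0.2 nM) with blue fluorogenic substrate (80 uM final) in citrate/phosphate pH 5.9 with 10mM sodium taurocholate, 0.01% tween-20; 40 min RT, NaOH/glycine stop; fluorescence Ex 365/Em 440; AC50 from a titration from 0.6 nM upwards.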

[2] = target: Cytochrome P450 1A2 (Homo sapiens) (UniProt P05177); assay: p450-cyp1a2 (AID 410); settings: recombinant CYP1A2, luciferin-ME demethylation, luminescence; series mostly up to 11.4 µM; also: potency is read from the fitted curve at half-maximal effect;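 as to activity change, negative = inhibition: -100% = full effect of reference inhibitor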
In short: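 Luminescent demethylation readout: Luciferin-ME (100uM, equal to Km) turned over by 20nM CYP1A2 for 60 min at room temperature after NADPH regeneration addition, following 10 min compound preincubation. Normalization used 57 uM furafylline as full inhibition.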

[3] = NFAT Signaling Pathway (AID 444; active = well fitted curve in either direction with a large enough effect, not every such curve was filed as active;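 also: carbachol stimulus at about its EC50 of 1 µM final; % is scaled to controls: 0 for no effect and ±100 for the full control effect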); settings: Jurkat NFAT-bla M1, carbachol, beta-lactamase ratio, 5 h; at 7.69 µM (top of the series) unless noted
In short: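 Read-out: CCF4 FRET ratio (460 nm/530 nm) after 1 h RT dye loading, used for %activity and AC50 from titration series. Cells: Jurkat NFAT-β-lactamase/M1 line, treated with compound plus 1 uM carbachol for 5 h, 37 °C.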

[4] = Stat Signaling Pathway (AID 446; active = well fitted curve in either direction with a large enough effect, not every such curve was filed as active;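 also: ME-180 cervical cancer cells given 40 pM IL-6 alongside compound; SIE-controlled beta-lactamase reporter measured as 460/530 nm FRET emission ratio; % is scaled to controls: 0 for no effect and ±100 for the full control effect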); settings: ME-180 SIE beta-lactamase reporter, IL-6 stimulated, 5 h; at 7.69 µM (top of the series) unless noted
In short: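 Normalization used AC90 stimulation (300 pM IL-6) and AC90 inhibition (125 nM pan-JAK inhibitor at 40 pM IL-6). The underlying signal is SIE-driven beta-lactamase in ME-180 cells after 5 h IL-6 exposure with compound.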

[5] = target: Glucocorticoid receptor (Homo sapiens) (UniProt P04150); assay: GR-GFP Redistribution (AID 450;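 active = compounds whose dose series gives a full or clear partial fitted curve of increased nuclear translocation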; also: potency is read from the fitted curve at half-maximal effect); settings: U2OS GR-GFP nuclear translocation, laser cytometry, 2 h
[6] = target: Glucocorticoid receptor (Homo sapiens) (UniProt P04150); assay: GR-EFC Redistribution (AID 451); settings: CHO-K1 GR-EFC translocation, beta-gal luminescence, 2 h; also: potency is read from the fitted curve at half-maximal effect
In short: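 Translocation of GR-ED fusion to nuclear EA restores b-gal, read by luminescence after 1 h room-temperature detection. Engineered CHO-K1 biosensor cells, 1,000/well, exposed 2 h at 37 C to titrations up to 46 uM final.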

[7] = target: Mitogen-activated protein kinase 10 (Mus musculus) (UniProt Q61831); assay: JNK3 AlphaScreen Assay (AID 530; active = well fitted curve in either direction with a large enough effect, not every such curve was filed as active;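 also: kinase came from lysate of stimulated human HepG2 cells; signal reports phosphorylation of biotinylated GST-cJun 1-79 at Ser73 with 10 µM ATP; % is scaled to controls: 0 for no effect and ±100 for the full control effect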); settings: JNK3 lysate, c-Jun phosphorylation; series mostly up to 11.4 µM
In short: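 qHTS titrations with 15 min compound pre-incubation before adding ATP (10 uM final). Read-out: AlphaScreen of Ser73-phosphorylated biotin-GST-cJun using HepG2 lysate JNK3 activated by IL-1β and TNFα.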

[8] = target: 3',5'-cyclic-AMP phosphodiesterase 4B (Homo sapiens) (UniProt Q07343); assay: qHTS Assay for Inhibitors of PDE-IV (AID 607; active = well fitted activation curve with a large enough effect in the main read-out, with a control signal flat, not every such curve was filed as active; also: % of control where 0% means no effect); settings: HEK293 ACTOne CNG channel cells, membrane potential fluorescence; series mostly up to 22.9 µM
In short: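 HEK293 ACTOne cells with CNG channel (1000/well), endogenous PDE4; membrane potential dye, compounds up to 22.9 uM final. Fluorescence Ex 535/Em 590; RO 20-1724 (100 uM final) as reference.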

[9] = target: Cytochrome P450 3A4 (Homo sapiens) (UniProt P08684); assay: qHTS Assay for Activators of Cytochrome P450 3A4 (AID 885; active = well fitted curve in the direction sought with a large enough effect; an effect the other way counts as inactive or inconclusive; also: nearly all actives have a fitted effect of over 65% in size); settings: recombinant CYP3A4, Luciferin-PPXE luminescence, 60 min; series mostly up to 11.4 µM
In short: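 Human CYP3A4 dealkylates Luciferin-PPXE to luciferin, which luciferase detection converts to light. Substrate was at its KM (25uM), buffer 200mM KPO4, reaction 60 min at RT.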

[10] = qHTS Assay for Identification of Small Molecule Agonists for Hypoxia Response Element Signaling Pathway (AID 914; active = well fitted activation curve with a large enough effect in the signal ratio, with a control signal flat, not every such curve was filed as active; the % refers to the signal ratio; also: % of control where 0% means no effect); settings: ME-180 HRE-bla reporter, beta-lactamase ratio, CoCl2, 17 h; activation: hits give high values
In short: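 ME-180 cells carrying an HRE-driven beta-lactamase reporter were treated with compounds in a titration series plus an EC50 level of CoCl2 for 17 h at 37 degrees Celsius; CCF4 readout as the 460nm/530nm ratio gave AC50 values.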

[11] = target: Cytochrome P450 2D6 (Homo sapiens) (UniProt P10635); assay: qHTS Assay for Inhibitors and Substrates of Cytochrome P450 2D6 (AID 891; active = well fitted curve in the direction sought with a large enough effect; an effect the other way counts as inactive or inconclusive; also: potency is read from the fitted curve at half-maximal effect; nearly all actives have a fitted effect of over 60% in size); settings: recombinant CYP2D6, luciferin-ME EGE luminescence; series mostly up to 11.4 µM
In short: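 Luminescent read-out of luciferin formed by 5 nM human CYP2D6 demethylating 30 uM Luciferin-ME EGE (Km level) over 60 min at room temperature after NADPH regeneration addition. Data normalized to full inhibition by 1.43 uM quinidine.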

[12] = Confirmation and Secondary Assay for Modulators of Hemoglobin Beta Chain Splicing at IVS2 654 locus (AID 910; active = well fitted curve in the direction sought with a large enough effect; an effect the other way counts as inactive or inconclusive;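 also: HeLa cells stably carrying EGFP split by mutant beta-globin IVS2-654 intron; per-well total GFP intensity by laser scanning cytometry after 2-day treatment; % of control where 0% means no effect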); settings: HeLa EGFP-654 splicing reporter, GFP fluorescence, 48 h; series mostly up to 38.3 µM
In short: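 Readout: per-well total peak green fluorescence (488 nm ex, 500–520 nm em) from objects 5–250 µm, reflecting correct splicing of an EGFP-654 reporter. Compounds were applied for 2 days at 37 °C to overnight-plated HeLa EGFP-654 cells; controls were DMSO and 500 nM IVS2-654 PNA.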

[13] = target: Cytochrome P450 2C9 (Homo sapiens) (UniProt P11712); assay: qHTS Assay for Inhibitors and Substrates of Cytochrome P450 2C9 (AID 883; active = well fitted curve in the direction sought with a large enough effect; an effect the other way counts as inactive or inconclusive; also: potency is read from the fitted curve at half-maximal effect; nearly all actives have a fitted effect of over 60% in size); settings: recombinant CYP2C9, luciferin-H luminescence, 60 min; series mostly up to 11.4 µM
In short: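 Turnover of Luciferin-H (100uM, KM) by 10nM human CYP2C9 was measured over 60 min at 37C with NADPH regeneration; inhibitors and some substrates reduce luminescence. Data normalized to sulphaphenazole 57uM.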

[14] = target: Cytochrome P450 2C19 (Homo sapiens) (UniProt P33261); assay: qHTS Assay for Inhibitors and Substrates of Cytochrome P450 2C19 (AID 899; active = well fitted curve in the direction sought with a large enough effect; an effect the other way counts as inactive or inconclusive; also: potency is read from the fitted curve at half-maximal effect; nearly all actives have a fitted effect of over 60% in size); settings: recombinant CYP2C19, luciferin-H EGE luminescence; series mostly up to 11.4 µM
In short: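 Reactions contain 5nM enzyme, 10uM Luciferin-H EGE (KM) and 50mM KPO4; compound preincubates 10 min at 37C, NADPH regeneration starts turnover for 60 min. Luminescence after detection reagent gives activity.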

[15] = target: Cytochrome P450 3A4 (Homo sapiens) (UniProt P08684); assay: qHTS Assay for Inhibitors and Substrates of Cytochrome P450 3A4 (AID 884; active = well fitted curve in the direction sought with a large enough effect; an effect the other way counts as inactive or inconclusive; also: potency is read from the fitted curve at half-maximal effect; nearly all actives have a fitted effect of over 50% in size); settings: recombinant CYP3A4, Luciferin-PPXE luminescence; series mostly up to 57.1 µM
In short: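 Luminescent readout of luciferin produced by CYP3A4 (20 nM) dealkylation of Luciferin-PPXE, 25 uM (its KM). NADPH-driven reaction ran 60 min at RT after 10 min compound preincubation; data scaled to 57 uM ketoconazole as 100% inhibition.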

Lysosomal acid glucosylceramidase (Homo sapiens), sequence (P04062 whole entry, looked up): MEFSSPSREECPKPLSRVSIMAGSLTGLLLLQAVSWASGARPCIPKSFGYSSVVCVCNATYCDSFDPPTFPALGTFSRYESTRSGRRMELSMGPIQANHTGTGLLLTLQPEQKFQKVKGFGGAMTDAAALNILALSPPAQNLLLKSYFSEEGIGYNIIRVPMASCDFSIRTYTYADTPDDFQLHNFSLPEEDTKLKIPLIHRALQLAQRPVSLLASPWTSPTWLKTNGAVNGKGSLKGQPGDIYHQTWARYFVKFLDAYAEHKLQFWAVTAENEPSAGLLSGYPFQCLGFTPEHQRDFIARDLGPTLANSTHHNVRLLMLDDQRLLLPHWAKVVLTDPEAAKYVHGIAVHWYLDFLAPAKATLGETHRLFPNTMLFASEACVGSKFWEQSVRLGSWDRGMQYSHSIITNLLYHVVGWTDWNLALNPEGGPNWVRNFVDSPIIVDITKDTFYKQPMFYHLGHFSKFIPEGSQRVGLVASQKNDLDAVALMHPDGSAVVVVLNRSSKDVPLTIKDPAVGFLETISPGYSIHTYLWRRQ
Cytochrome P450 1A2 (Homo sapiens), sequence (P05177 whole entry, looked up): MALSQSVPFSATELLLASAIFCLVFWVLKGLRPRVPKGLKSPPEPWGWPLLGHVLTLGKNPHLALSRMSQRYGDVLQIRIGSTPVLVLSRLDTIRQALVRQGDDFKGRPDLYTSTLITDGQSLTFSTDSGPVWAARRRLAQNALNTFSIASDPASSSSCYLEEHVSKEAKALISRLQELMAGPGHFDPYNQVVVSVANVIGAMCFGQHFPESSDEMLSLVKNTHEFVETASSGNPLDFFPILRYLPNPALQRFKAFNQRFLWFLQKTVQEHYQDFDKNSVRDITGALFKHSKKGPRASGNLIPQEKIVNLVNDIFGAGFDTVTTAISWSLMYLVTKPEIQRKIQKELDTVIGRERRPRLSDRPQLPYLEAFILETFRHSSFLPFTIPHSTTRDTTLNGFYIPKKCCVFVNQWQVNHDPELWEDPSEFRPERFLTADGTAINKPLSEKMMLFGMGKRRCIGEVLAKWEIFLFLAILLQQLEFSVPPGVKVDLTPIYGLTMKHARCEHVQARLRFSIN
Glucocorticoid receptor (Homo sapiens), sequence (P04150 whole entry, looked up, the tested form may be a part): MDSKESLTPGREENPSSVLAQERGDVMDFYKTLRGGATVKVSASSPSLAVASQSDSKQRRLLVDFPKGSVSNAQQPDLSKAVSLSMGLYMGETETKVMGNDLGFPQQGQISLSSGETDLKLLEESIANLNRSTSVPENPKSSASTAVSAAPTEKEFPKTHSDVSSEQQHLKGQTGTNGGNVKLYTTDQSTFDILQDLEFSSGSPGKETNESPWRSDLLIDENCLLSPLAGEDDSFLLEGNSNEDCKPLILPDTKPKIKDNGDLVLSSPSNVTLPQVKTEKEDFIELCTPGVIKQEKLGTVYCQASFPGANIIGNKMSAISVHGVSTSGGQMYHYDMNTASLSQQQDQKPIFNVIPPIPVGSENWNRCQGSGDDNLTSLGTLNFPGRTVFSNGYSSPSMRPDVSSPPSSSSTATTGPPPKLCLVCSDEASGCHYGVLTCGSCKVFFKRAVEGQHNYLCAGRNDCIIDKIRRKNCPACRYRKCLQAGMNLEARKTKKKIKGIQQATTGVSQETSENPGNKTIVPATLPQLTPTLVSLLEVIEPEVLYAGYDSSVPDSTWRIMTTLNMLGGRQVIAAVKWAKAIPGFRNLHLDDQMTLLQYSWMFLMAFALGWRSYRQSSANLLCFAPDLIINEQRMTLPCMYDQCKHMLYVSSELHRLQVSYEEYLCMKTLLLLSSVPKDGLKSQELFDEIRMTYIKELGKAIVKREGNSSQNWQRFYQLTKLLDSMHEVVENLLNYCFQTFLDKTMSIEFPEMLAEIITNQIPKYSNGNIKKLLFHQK
Cytochrome P450 3A4 (Homo sapiens), sequence (P08684 whole entry, looked up): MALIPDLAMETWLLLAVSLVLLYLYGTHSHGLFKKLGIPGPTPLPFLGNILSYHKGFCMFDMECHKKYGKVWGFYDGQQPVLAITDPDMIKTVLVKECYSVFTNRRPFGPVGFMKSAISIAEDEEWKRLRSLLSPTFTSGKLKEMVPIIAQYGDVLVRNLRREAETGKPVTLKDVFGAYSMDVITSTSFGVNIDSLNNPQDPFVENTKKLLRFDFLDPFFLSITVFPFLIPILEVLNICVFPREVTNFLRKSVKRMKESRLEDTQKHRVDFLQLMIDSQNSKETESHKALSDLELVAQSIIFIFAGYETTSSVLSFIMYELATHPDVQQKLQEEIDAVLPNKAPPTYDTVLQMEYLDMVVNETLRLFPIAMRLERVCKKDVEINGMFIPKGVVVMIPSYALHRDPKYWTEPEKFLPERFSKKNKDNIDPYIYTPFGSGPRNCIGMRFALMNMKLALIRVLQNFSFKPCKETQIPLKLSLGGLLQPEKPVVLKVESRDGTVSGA
Cytochrome P450 2D6 (Homo sapiens), sequence (P10635 whole entry, looked up): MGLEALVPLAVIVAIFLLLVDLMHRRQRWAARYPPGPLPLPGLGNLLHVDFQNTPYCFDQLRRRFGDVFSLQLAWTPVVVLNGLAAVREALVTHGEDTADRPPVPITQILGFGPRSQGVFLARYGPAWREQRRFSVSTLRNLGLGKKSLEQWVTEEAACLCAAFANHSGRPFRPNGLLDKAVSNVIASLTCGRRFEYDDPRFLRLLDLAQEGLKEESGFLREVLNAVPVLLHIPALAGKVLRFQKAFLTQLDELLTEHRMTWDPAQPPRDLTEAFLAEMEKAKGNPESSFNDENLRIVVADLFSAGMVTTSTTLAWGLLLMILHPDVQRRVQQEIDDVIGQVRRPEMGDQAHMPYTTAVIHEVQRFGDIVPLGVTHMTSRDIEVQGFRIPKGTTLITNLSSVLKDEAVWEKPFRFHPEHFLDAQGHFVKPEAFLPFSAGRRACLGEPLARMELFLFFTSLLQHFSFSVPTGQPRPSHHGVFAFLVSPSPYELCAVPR
3',5'-cyclic-AMP phosphodiesterase 4B (Homo sapiens), sequence (Q07343 whole entry, looked up): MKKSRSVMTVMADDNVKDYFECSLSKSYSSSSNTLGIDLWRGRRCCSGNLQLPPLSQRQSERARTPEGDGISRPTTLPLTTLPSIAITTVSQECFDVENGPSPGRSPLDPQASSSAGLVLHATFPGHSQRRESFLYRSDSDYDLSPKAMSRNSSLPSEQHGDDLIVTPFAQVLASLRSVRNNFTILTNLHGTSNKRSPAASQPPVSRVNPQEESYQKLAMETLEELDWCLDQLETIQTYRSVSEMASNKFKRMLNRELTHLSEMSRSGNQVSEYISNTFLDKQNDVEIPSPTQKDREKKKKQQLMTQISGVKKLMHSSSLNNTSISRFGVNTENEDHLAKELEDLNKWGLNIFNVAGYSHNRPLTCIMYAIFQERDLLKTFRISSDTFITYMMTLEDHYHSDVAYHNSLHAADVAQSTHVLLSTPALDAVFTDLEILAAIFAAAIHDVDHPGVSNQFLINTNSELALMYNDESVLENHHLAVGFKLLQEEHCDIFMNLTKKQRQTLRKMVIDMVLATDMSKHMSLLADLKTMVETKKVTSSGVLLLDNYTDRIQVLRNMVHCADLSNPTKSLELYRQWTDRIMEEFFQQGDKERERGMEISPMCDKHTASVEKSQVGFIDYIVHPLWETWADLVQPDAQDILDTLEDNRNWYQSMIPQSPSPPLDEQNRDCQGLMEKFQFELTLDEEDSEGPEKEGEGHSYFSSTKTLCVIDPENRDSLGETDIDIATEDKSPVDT
Cytochrome P450 2C19 (Homo sapiens), sequence (P33261 whole entry, looked up): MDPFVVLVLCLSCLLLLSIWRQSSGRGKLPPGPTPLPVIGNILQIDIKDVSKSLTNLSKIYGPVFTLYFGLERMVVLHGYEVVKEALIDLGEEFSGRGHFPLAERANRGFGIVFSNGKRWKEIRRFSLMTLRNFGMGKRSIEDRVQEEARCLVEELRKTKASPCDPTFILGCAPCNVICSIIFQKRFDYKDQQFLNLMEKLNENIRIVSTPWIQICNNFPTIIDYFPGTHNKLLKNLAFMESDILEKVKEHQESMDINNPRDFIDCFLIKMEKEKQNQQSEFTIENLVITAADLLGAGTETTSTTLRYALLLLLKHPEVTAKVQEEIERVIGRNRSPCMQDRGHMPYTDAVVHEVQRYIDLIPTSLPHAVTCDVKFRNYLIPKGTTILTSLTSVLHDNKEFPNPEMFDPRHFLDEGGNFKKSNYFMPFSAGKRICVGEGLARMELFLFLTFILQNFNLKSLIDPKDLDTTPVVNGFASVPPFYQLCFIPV
Cytochrome P450 2C9 (Homo sapiens), sequence (P11712 whole entry, looked up): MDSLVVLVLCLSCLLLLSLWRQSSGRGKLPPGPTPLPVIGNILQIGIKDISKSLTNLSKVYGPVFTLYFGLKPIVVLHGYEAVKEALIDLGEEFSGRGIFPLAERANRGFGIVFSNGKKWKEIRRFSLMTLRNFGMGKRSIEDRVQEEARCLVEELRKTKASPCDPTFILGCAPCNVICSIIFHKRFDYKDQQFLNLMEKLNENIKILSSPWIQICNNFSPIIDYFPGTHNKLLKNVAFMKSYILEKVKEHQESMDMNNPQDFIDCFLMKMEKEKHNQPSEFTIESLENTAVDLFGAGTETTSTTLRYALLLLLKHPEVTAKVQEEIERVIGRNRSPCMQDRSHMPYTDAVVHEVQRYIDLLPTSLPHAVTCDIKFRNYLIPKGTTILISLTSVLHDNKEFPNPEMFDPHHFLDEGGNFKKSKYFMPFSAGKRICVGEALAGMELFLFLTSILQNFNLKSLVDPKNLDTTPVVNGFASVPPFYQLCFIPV

O=C1Oc2ccccc2C(=O)/C1=C\N1C(=O)N/C(=C\c2ccccc2O)C1=O
inactive: Potency [1] > 11.4 µM | activity change, negative = inhibition [3] -7.15% | activity, negative = inhibition [4] -25.4% | Potency [5] > 46 µM | Potency [6] > 9.22 µM | Potency [7] | Potency [8] | Potency [9]
active: Potency [2] 0.316 µM

C[C@]12CC[C@H]3c4ccc(O)cc4CC[C@@H]3[C@H]1CC[C@@H]2OC(=O)CCc1ccccc1
inactive: Potency [1] > 11.4 µM | activity change, negative = inhibition [2] -13.8% [at 2.29 µM] | activity change, negative = inhibition [3] -14.3% | activity, negative = inhibition [4] -1.42% | Potency [5] > 46 µM | Potency [6] > 9.22 µM | Potency [7] | Potency [8]

C/C(=N/S(=O)(=O)c1ccc(Cl)c(Cl)c1)OCC(C)(C)C
inactive: Potency [1] > 11.4 µM | Potency [2] | activity change, negative = inhibition [3] 20% | activity, negative = inhibition [4] 1.9% | Potency [5] > 46 µM | Potency [6] > 9.22 µM | Potency [7] | Potency [8] | activation [10] 8.96%

COc1cccc2c1[C@H](CO)N1[C@H](C#N)[C@@H]3C[C@H](C(=O)O)[C@@H]([C@@H]1C2)N3C
inactive: Potency [1] > 11.4 µM | activity change, negative = inhibition [2] -21% [at 2.29 µM] | Potency [5] > 46 µM | Potency [6] > 9.22 µM | Potency [7] | Potency [8]
active: activity change, negative = inhibition [3] -126%

O=C1c2ccccc2-c2cc([N+](=O)[O-])c([N+](=O)[O-])cc21
active: Potency [2] 0.251 µM
inactive: Potency [1] > 11.4 µM | Potency [5] > 46 µM | Potency [6] > 9.22 µM | Potency [7] | Potency [8]

CN(C)CCCn1c2c3ccccc3ccc2c2oc(=O)c3ccccc3c21
active: Potency [2] 0.316 µM | Potency [11] 1.26 µM
inactive: Potency [1] > 11.4 µM | activity change, negative = inhibition [3] -13.6% | Potency [5] > 46 µM | Potency [6] > 9.22 µM | Potency [7] | Potency [8]

C[C@@]12CC[C@@H]3[C@@H](CC[C@H]4C[C@@H](O)CC[C@]43C)[C@H]1CC[C@@H]2c1cc(C(F)(F)F)n[nH]1
active: Potency [2] 3.98 µM
inactive: Potency [1] > 11.4 µM | activity, negative = inhibition [4] 16.7% | Potency [5] > 46 µM | Potency [6] > 9.22 µM | Potency [7] | Potency [8]

Cc1cccc(CNc2nc(-c3cccnc3)nc3ccccc23)c1
inactive: Potency [1] > 11.4 µM | Potency [5] > 46 µM | Potency [6] > 46 µM | Potency [7] | Potency [9] | outcome [12]
active: Potency [2] 0.631 µM

O=C1C(Cl)=C(Nc2ccc(S(=O)(=O)Nc3ccccn3)cc2)C(=O)c2ccccc21
active: Potency [2] 3.16 µM | Potency [13] 2 µM | Potency [14] 0.794 µM
inactive: Potency [1] > 11.4 µM | Potency [5] > 46 µM | Potency [6] > 9.22 µM | Potency [7] | Potency [8]

CN(C)CCCN1c2ccc(O)cc2Sc2ccc(Cl)cc21
active: Potency [1] 9.49 µM | Potency [2] 0.631 µM | Potency [11] 0.126 µM
inactive: activity, negative = inhibition [4] 18.9% | Potency [5] > 46 µM | Potency [6] > 9.22 µM | Potency [7] | Potency [8]

O[C@H](C[C@@H]1CCCCN1)c1ccc2c(c1)oc1ccccc12
inactive: Potency [1] > 11.4 µM | activity change, negative = inhibition [2] -10.4% [at 2.29 µM] | activity, negative = inhibition [4] 4% | Potency [5] > 46 µM | Potency [6] > 9.22 µM | Potency [8] | activation [10] -0.884%

COc1ccc2nc3cc(Cl)ccc3c(Nc3ccc(O)c(CN4CCN(C)CC4)c3)c2c1
inactive: Potency [1] > 11.4 µM | activity, negative = inhibition [4] 23% | Potency [5] > 46 µM | Potency [6] > 9.22 µM | Potency [7] | Potency [8] | activation [10] 26.1%
active: Potency [2] 3.98 µM

COc1ccc(-c2csc3c2[N+]2=CCC=C2C3=O)cc1
inactive: Potency [1] > 11.4 µM | activity, negative = inhibition [4] -14.9% | Potency [5] > 46 µM | Potency [6] > 9.22 µM | Potency [7] | Potency [8] | Potency [9] | activation [10] 4.84%
active: Potency [2] 0.501 µM | Potency [11] 3.16 µM | Potency [14] 3.98 µM

Cc1cccc(CNc2ncnc3ccc(-c4ccc(C(=O)N(C)C)cc4)cc23)c1
active: Potency [2] 15.8 µM | Potency [15] 2 µM
inactive: Potency [1] > 11.4 µM | activity change, negative = inhibition [3] -8.36% | Potency [5] > 46 µM | Potency [6] > 46 µM | Potency [7] | Potency [8] | Potency [9] | outcome [12]

CCC1=C(C[C@H]2NCCc3ccccc32)C[C@@H]2c3cc(OC)c(OC)cc3CCN2C1
inactive: Potency [1] > 11.4 µM | Potency [2] | activity, negative = inhibition [4] -23.5% | Potency [5] > 46 µM | Potency [6] > 9.22 µM | Potency [7] | Potency [8]

FC(F)(F)c1cccc(-c2nc3nc(Cl)c(Cl)nc3[nH]2)c1
active: Potency [2] 0.398 µM | Potency [13] 3.98 µM
inactive: Potency [1] > 11.4 µM | Potency [5] > 46 µM | Potency [6] > 9.22 µM | Potency [7] | Potency [8] | Potency [9]

C=C(C)COc1ccc2c(c1)CCC1C2CC[C@]2(C)C(=O)/C(=N/O)CC12 (stereo not given in full)
inactive: Potency [1] > 11.4 µM | Potency [2] | activity, negative = inhibition [4] 9.84% | Potency [5] > 46 µM | Potency [6] > 9.22 µM | Potency [7] | Potency [8]
